Reference: PubChem BioAssay
Activity calls are given as the source filed them. Unless noted, how the calls were made is not given here.

Assays:
[1] = system: Wnt5a (protein binding on small-molecule microarray); assay: Wnt5a binders on small-molecule microarray, primary screen, biophysical, 635/667 nm fluorescence (AID 1142); conditions: 635 nm fluorescence, higher = more signal;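 further: fluorescence read at 667 nm with signal to noise per printed feature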
[2] = cell viability in Huh7 cells, primary screen, cytotoxicity control for HCV replication inhibitor project, CellTiter-Glo luminescence, basal, 48 h (AID 1143); conditions: Huh7 HCV replicon, higher = more signal, called active from +8 up or from −8 down;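 further: Huh7 hepatoma cells carrying a hepatitis C replication reporter with no stimulus; test concentration not given here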
[3] = P. aeruginosa biofilm formation inhibitors, primary screen, PAO1 strain, BacTiter-Glo luminescence, LB-PBS (AID 1144); conditions: 12 h, higher = more signal
[4] = CREB reporter modulators without forskolin, primary screen, cell-based, PC12, CRE-LacZ reporter, unstimulated (AID 1145); conditions: no forskolin, luminescence, 4.5 h, higher = more signal, called active from +8 up or from −8 down
[5] = CREB reporter modulators under forskolin, primary screen, cell-based, PC12, CRE-LacZ reporter, forskolin-stimulated (AID 1146); conditions: luminescence, 4.5 h, higher = more signal, called active from +8 up or from −8 down;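 further: PC12 cells with 6xCRE LacZ reporter stimulated by forskolin 10 µM; beta-galactosidase reporter signal reflecting CREB driven transcription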
[6] = target: Streptavidin (Streptomyces avidinii) (UniProt P22629); assay: streptavidin binders on small-molecule microarray, primary screen, artefact control for SMM compound annotation, biophysical, 635/667 nm fluorescence (AID 1147); conditions: streptavidin binding, higher = more signal;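 further: signal reflects streptavidin binding to arrayed compounds as a control protein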
[7] = small-molecule binders of probe aInhba, primary screen, biochemical, small-molecule microarray, 635/667 nm fluorescence (AID 1148); conditions: higher = more signal;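 further: score merges 667nm spot fluorescence with signal-to-noise for antibody binding to printed compounds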
Torsin-1A (Homo sapiens) [8] = target: Torsin-1A (Homo sapiens) (UniProt O14656); assay: torsin A binders from cell lysate, primary screen, small-molecule microarray, wild-type, 635/667 nm (AID 1149); conditions: COS7 hTOR1A-WT lysate, 635 nm fluorescence, higher = more signal
Torsin-1A (Homo sapiens) [9] = target: Torsin-1A (Homo sapiens) (UniProt O14656); assay: small-molecule binders of mutant TOR1A in lysate, primary screen, cell lysate, small-molecule microarray, COS7 lysate, 635/667 nm fluorescence (AID 1150); conditions: COS7 hTOR1A mutant lysate, 635 nm fluorescence, higher = more signal;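 further: score pools 667 nm emission and signal to noise measuring lysate protein binding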
[10] = system: Sonic hedgehog protein (Shh); assay: small-molecule binders of Shh protein, primary screen, biochemical, small-molecule microarray, 635/667 nm fluorescence (AID 1151); conditions: small-molecule microarray binding, 635 nm fluorescence; higher = more signal;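 further: Shh protein binding to compounds spotted on small-molecule microarray slides; score combines spot fluorescence intensity with signal-to-noise across triplicate slides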

Streptavidin (Streptomyces avidinii), sequence (P22629 whole entry, looked up): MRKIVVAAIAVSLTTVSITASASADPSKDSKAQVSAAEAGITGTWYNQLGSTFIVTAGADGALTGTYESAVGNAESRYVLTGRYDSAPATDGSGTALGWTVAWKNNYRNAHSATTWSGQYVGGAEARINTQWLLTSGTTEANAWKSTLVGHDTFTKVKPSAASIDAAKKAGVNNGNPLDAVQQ
Torsin-1A (Homo sapiens), sequence (O14656 whole entry, looked up): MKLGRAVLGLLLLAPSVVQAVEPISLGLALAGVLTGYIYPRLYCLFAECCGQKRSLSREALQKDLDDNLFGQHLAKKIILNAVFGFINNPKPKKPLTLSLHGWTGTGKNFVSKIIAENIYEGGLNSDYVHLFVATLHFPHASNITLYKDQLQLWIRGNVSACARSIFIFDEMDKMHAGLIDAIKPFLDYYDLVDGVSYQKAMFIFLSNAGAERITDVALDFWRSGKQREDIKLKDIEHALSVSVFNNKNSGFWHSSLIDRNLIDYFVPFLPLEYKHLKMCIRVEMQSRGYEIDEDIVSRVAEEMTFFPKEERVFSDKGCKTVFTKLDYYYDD

| SMILES | composite z-score [1] | z-score [2] | z-score [3] | z-score [4] | z-score [5] | composite z-score [6] | composite z-score [7] | composite z-score (Torsin-1A (Homo sapiens) [8]) | composite z-score (Torsin-1A (Homo sapiens) [9]) | composite z-score [10] |
| --- | --- | --- | --- | --- | --- | --- | --- | --- | --- | --- |
| O=C1OCC=C[C@H]2OC34C=CCN(c5ccc6ccccc6c5)C(=O)[C@H]3N(CCCO)C(=O)[C@@H]4[C@@H]12 (stereo not given in full) | -0.701 | -2.14 (inactive) | 0.179 (inactive) | 0.337 (inactive) | 0.27 (inactive) | -0.835 | -0.0675 | -1.69 | -1.38 | -0.372 |
| CN1C(=O)C2C(C1=O)C1C=C(CCCO)C2C(c2cccs2)N1C (stereo not given) | 0.0691 | -0.273 (inactive) | 0.0748 (inactive) | 0.236 (inactive) | 0.289 (inactive) | -0.96 | 0.141 | -0.381 | -0.332 | -0.11 |
| O=C1OCC=C[C@H]2OC34C=CCN(c5ccc(Cl)cc5)C(=O)[C@H]3N(CCCCCCO)C(=O)[C@@H]4[C@@H]12 (stereo not given in full) | -0.557 | -0.652 (inactive) | 1.36 (inactive) | 1.41 (inactive) | -0.0889 (inactive) | -0.857 | -0.0494 | -1.39 | -1.21 | -0.38 |
| O=C1O[C@H](c2ccccc2)[C@H](c2ccccc2)N2[C@H]1[C@@H](C(=O)N1CCN(c3ncccn3)CC1)[C@]1(C(=O)Nc3ccccc31)[C@H]2c1ccc(OCCO)cc1 | 0.505 | -5.5 (inactive) | -2.01 (inactive) | -0.528 (inactive) | -0.222 (inactive) | -0.0363 | 0.0588 | 1.43 | 0.36 | 1.98 |
| CC(C)(C)N1CC=CC23O[C@@H]4C=CCOC(=O)[C@@H]4[C@H]2C(=O)N(CCCCCO)[C@@H]3C1=O (stereo not given in full) | -0.248 | 0.228 (inactive) | 0.123 (inactive) | -0.631 (inactive) | 0.687 (inactive) | -1.41 | -0.421 | -0.803 | -1.05 | -0.15 |
| COC(=O)C[C@H]1O[C@]2(C(=O)N(Cc3ccccc3)c3ccc(NC(C)=O)cc32)[C@@H](C)[C@@H]1[Si](C)(C)c1ccc(OC)cc1 | 0.0998 | -0.796 (inactive) | 0.695 (inactive) | 1.84 (inactive) | -0.792 (inactive) | 0.174 | -0.251 | -0.0471 | 0.033 | 0.978 |
| CCCCCCc1nc(CCCc2cc3c(c(CCCCCC)n2)[Si](C(C)C)(C(C)C)OC3)cc2c1[Si](C(C)C)(C(C)C)OC2 | -0.0564 | -5.79 (inactive) | -0.194 (inactive) | 1.78 (inactive) | 0.444 (inactive) | 1.91 | -0.101 | -0.333 | 0.0509 | 0.551 |
| COCC1=C2[C@@H](CCc3ccccc3)OB(O)C[C@@H]2[C@@H]2C(=O)N(Cc3ccccc3)C(=O)[C@@H]2C1 | 0.278 | 0.0597 (inactive) | 1.07 (inactive) | 0.663 (inactive) | -0.0777 (inactive) | 0.0569 | -0.152 | -0.427 | 0.0316 | 0.333 |
| C=C[C@H](C)[C@@H](O)c1ccc(O)c2ccccc12 | -0.302 | -0.276 (inactive) | -0.501 (inactive) | -0.869 (inactive) | 1.63 (inactive) | -0.785 | -0.0471 | -0.378 | -0.0127 | 1.38 |
| O=C1C[C@]2(c3ccc([N+](=O)[O-])cc3)C(=O)N(CC(F)(F)F)c3cc(CO)ccc3[C@H]2N1CC12CC3CC(CC(C3)C1)C2 | -0.171 | -1.89 (inactive) | -0.892 (inactive) | -0.698 (inactive) | 0.0632 (inactive) | -0.143 | 0.0091 | -0.662 | -0.156 | 0.277 |
| O=C1N(CCS(=O)(=O)c2ccccc2)c2ccccc2C[C@@]12COC(c1ccc(OCCCO)cc1)=N2 | 0.576 | -1.46 (inactive) | 0.261 (inactive) | 0.218 (inactive) | -0.151 (inactive) | 0.906 | 0.362 | 0.784 | 0.967 | 0.534 |
| COC(=O)[C@@]1(Cc2ccc(F)cc2)[C@H]2c3cc(C(=O)N(C)C)n(CCc4ccccn4)c3C[C@H]2CN1C(=O)c1ccccc1 | 1.9 | -1.86 (inactive) | -0.604 (inactive) | 0.39 (inactive) | -0.038 (inactive) | -0.0936 | 1.14 | 1.23 | 0.948 | -0.154 |
| COc1cc(CO)ccc1OC(C)=O | 0.226 | -2.07 (inactive) | -0.433 (inactive) | 0.0918 (inactive) | -0.874 (inactive) | 0.683 | -0.308 | 0.867 | 0.388 | 1.05 |
| C=CCC(OC(C)=O)[C@@H]1[C@@H](N(Cc2cccc3ccccc23)C(=O)c2ccc(C)cc2)c2cc(OCCCO)ccc2N1C(=O)Cc1ccc(OC)cc1 (stereo not given in full) | -0.0466 | -0.798 (inactive) | -0.738 (inactive) | -0.402 (inactive) | -0.281 (inactive) | 0.547 | -0.189 | 0.291 | 0.553 | 0.562 |
| C[C@H]1NC(=O)[C@H](Cc2ccccc2)NC(=O)[C@@]23C(=O)N[C@@H](Cc4ccccc4)C2[C@H](C)[C@@]2(C)O[C@H]2C3/C=C/C/C=C\CNC1=O (stereo not given in full) | -0.182 | -0.679 (inactive) | 0.615 (inactive) | 2.67 (inactive) | -0.522 (inactive) | -0.496 | -0.179 | -0.477 | -0.402 | 0.249 |
| CCOC(=O)C[C@H]1[C@H](OC(=O)c2ccc(-c3ccccc3)cc2)[C@@H](NC(=O)c2ccc3ccccc3c2)c2cc(OCCCO)ccc2N1C(=O)Cc1ccc(OC)cc1 | 0.266 | 0.359 (inactive) | -0.599 (inactive) | -1.01 (inactive) | 0.809 (inactive) | -0.0829 | -0.0954 | 0.0044 | -0.497 | -0.0004 |
| COC(=O)C(CC#Cc1ccc2c(c1)[C@]1(C(=O)N2)[C@H](c2ccc(OCCO)cc2)N2[C@H](c3ccccc3)[C@H](c3ccccc3)OC(=O)[C@H]2[C@@H]1C(=O)NC[C@H](O)c1ccccc1)C(=O)OC | 0.593 | -1.17 (inactive) | -0.923 (inactive) | 0.0384 (inactive) | -0.926 (inactive) | 0.472 | 0.0442 | 0.413 | 0.532 | 1.4 |
| COCCOC(=O)N1C(=O)[C@@]2(c3cc(C#CC4=CCCCC4)ccc31)[C@H](C(=O)N1CCc3cc(OC)c(OC)cc3C1)[C@H]1C(=O)O[C@H](c3ccccc3)[C@H](c3ccccc3)N1[C@@H]2c1ccccc1OCCO | 0.192 | -1.3 (inactive) | 0.597 (inactive) | 0.0736 (inactive) | -1.14 (inactive) | 0.154 | 0.0939 | 0.198 | 0.274 | 2.05 |
| COc1ccc(CCN2C(=O)[C@@]3(Cc4ccccc42)c2ccccc2C(=O)N(Cc2ccccc2Cl)[C@H]3c2ccc(CO)cc2)cc1 | -0.0887 | -1.7 (inactive) | -0.456 (inactive) | 0.558 (inactive) | 0.131 (inactive) | -0.343 | -0.0403 | -0.921 | -0.77 | -0.801 |
| O=C1[C@]2(CO)C=C(Br)[C@@H](C[C@@H]2c2ccccc2)[C@@]12CO2 | -0.165 | -0.296 (inactive) | -0.547 (inactive) | 1.12 (inactive) | 3.94 (inactive) | 1.26 | -0.237 | -0.619 | 0.0294 | 0.344 |
| CC(=O)C1=CCC(c2ccccc2)N(S(=O)(=O)c2ccc(C)cc2)C1 (stereo not given) | -0.004 | -1.06 (inactive) | -0.65 (inactive) | -0.116 (inactive) | 0.151 (inactive) | 1.69 | -0.0087 | 0.911 | 1.55 | -0.194 |
| CC(C)N1C(=O)c2ccccc2[C@@H](C(=O)NCCCN(C)C)[C@@H]1c1ccc(CO)cc1 | -0.0882 | -0.921 (inactive) | -0.282 (inactive) | -0.116 (inactive) | -0.0135 (inactive) | -0.418 | 0.0633 | -0.0795 | -0.0729 | -0.589 |
| CC(C)NC(=O)[C@@H]1c2ccccc2C(=O)N(Cc2ccccc2Cl)[C@H]1c1ccc(CO)cc1 | -0.243 | -0.485 (inactive) | 0.471 (inactive) | 0.145 (inactive) | -0.47 (inactive) | -0.418 | -0.179 | 0.267 | 0.343 | 0.0599 |
| O=C1C2C=CC(C(O)c3ccc(B(O)O)cc3)N(Nc3ccccc3)C2C(=O)N1c1ccccc1 (stereo not given) | -0.0341 | -2.7 (inactive) | -1.06 (inactive) | 0.24 (inactive) | 1.11 (inactive) | 0.471 | -0.0797 | -0.138 | -0.724 | -0.661 |
| CC(C)c1ccc(NN2C(C(O)c3cccc(O)c3)C=CC3C(=O)N(c4ccccc4)C(=O)C32)cc1 (stereo not given) | 0.125 | -0.392 (inactive) | -0.406 (inactive) | 1.39 (inactive) | 1.67 (inactive) | 1.52 | 0.0236 | 0.77 | 1.3 | 0.671 |
| CCOC(=O)C[C@H]1[C@H](OC(=O)Cc2ccc3c(c2)OCO3)[C@@H](NC(=O)c2ccc(-c3ccccc3)cc2)c2cc(OCCCO)ccc2N1C(=O)c1ccccc1 | 0.0105 | -0.299 (inactive) | -1.24 (inactive) | 3.12 (inactive) | -1.27 (inactive) | 0.0534 | 0.0906 | 0.328 | 0.132 | 0.358 |
